High-throughput results (PubChem)
Compounds with a hit are over-represented: about 8% of the library has one in this group of screens.
HT1080NT lethal – qHTS for induction of synthetic lethality in tumor cells producing 2HG: qHTS for the HT-1080-NT fibrosarcoma cell line; HT-1080-NT fibrosarcoma viability, CellTiter-Glo ATP luminescence, 48 h; Potency, µM (series often up to 46.1 µM), most hits filed as cytotoxic; hit rate 1.6% among 360,000; AID 686970, 2013;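 note: NT is the 2HG producing partner of a matched IDH1 knockdown line; nearly all actives have a fitted effect of over 55% in size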
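A 48-hour cytotoxicity screen used HT-1080-NT cells plated 2 hours before compound delivery. ATP-based CellTiter-Glo luminescence measured viability, normalized to DMSO and no-cell controls.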
HT1080 IDH1KD tx – qHTS for induction of synthetic lethality in tumor cells producing 2HG: qHTS for the HT-1080-IDH1KD cell line. HT-1080 IDH1 knockdown viability, ATP luminescence, 48 h. Potency, µM (series often up to 46.1 µM), hits mostly cytotoxic. hit rate 2% among 360,000
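Luminescent ATP read-out (CellTiter-Glo, 10 min at room temperature) after 48 h compound exposure at 37 °C gave viability of IDH1-knockdown HT-1080 cells. Activity was normalised to DMSO and cell-free wells, then fitted as concentration-response curves.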
MCF10A rerep – A quantitative high throughput screen for small molecules that induce DNA re-replication in MCF 10a normal breast cells | MCF 10A DNA re-replication, Hoechst nuclear intensity, 48 h | Potency, µM (series often up to 46.1 µM), usual class: activators | hit rate 2.9% among 350,000 | AID 624296, 2012; note: nearly all actives have a fitted effect of over 50% in size
SW480 rerep – A quantitative high throughput screen for small molecules that induce DNA re-replication in SW480 colon adenocarcinoma cells | SW480 DNA re-replication, Hoechst DNA content imaging, 48 h | Potency, µM (top dose mostly 46.1 µM), hits mostly activators | hit rate 1.8% among 340,000 | AID 624297, 2012; note: nearly all actives have a fitted effect of over 55% in size
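Quantitative HTS format with DMSO vehicle controls; 48 hr drug incubation at 37 C, then 40 min Hoechst staining and scanning imager measurement at 405 nm excitation.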
KB-V1 MDR tox – qHTS assay for MDR1-selective chemotherapeutics: Primary screen using the drug-selected MDR subline cells KB-V1; KB-V1 MDR cells viability, CellTiter-Glo, 72 h; Potency, µM (series often up to 46.1 µM), most hits filed as cytotoxic; hit rate 3.4% among 400,000; AID 1347076, 2019; note: nearly all actives have a fitted effect of over 60% in size
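In this primary screen, KB-V1 cells overexpressing P-gp are incubated with library compounds (lowest to highest concentration) for 72 h at 37 degrees C before a luminescent ATP viability read.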
KB-3-1 tox – qHTS assay for MDR1-selective chemotherapeutics: Primary screen using the parental adenocarcinoma cell KB-3-1 | KB-3-1 viability, CellTiter-Glo ATP luminescence, 72 h | hit rate 1.4% among 400,000 | Potency, µM (top dose mostly 46.1 µM), actives largely listed as cytotoxic; note: nearly all actives have a fitted effect of over 60% in size
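Viability of parental KB-3-1 cells, measured by CellTiter-Glo luminescence, followed a 72 h incubation at 37 °C with pinned compounds in phenol-red-free DMEM containing 10% FBS.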
A number is an active result; – = inactive; ? = inconclusive; · = not tested or not shown; ! = a repeat was not active; [ ] = remark or other dose. Calls come from the whole dose curve; as a rule, active = well fitted curve in the direction sought with a large enough effect; inconclusive = small, poorly fitted or top-dose-only effect, or another doubt; inactive = no such curve, though single readings can be large; an effect the other way counts as inactive or inconclusive.

SMILES	HT1080NT lethal	HT1080 IDH1KD tx	MCF10A rerep	SW480 rerep	KB-V1 MDR tox	KB-3-1 tox
Cc1ccc2c(c1)N(C)/C(=C/c1cccc[n+]1CCO)S2	?	?	–	–	–	1.8µM
CCCc1cc(NCCN(C)C)n2c(nc3ccccc32)c1C#N	–	–	–	–	–	–
CN(C)c1ccc(/C=C/c2nc3ccccc3s2)cc1	?	?	?	9.2µM	13µM!	16.4µM!
O=C(CSc1ccsc1[N+](=O)[O-])NCc1ccccc1	–	–	–	–	?	5.8µM
COc1ccc(/C=N/NC(=O)c2[nH]c3ccc(C)cc3c2-c2ccccc2)c(C(=O)O)c1OC	?	?	5.8µM	?	–	–
OCCNc1nc(-c2ccccc2)c2cc(Br)ccc2n1	–	–	?	?	–	–
Cc1cc(/C=C/c2ccnc3ccccc23)ccc1N(C)C	·	·	·	·	13µM	7.3µM
O=C(N/N=C(\CC(=O)c1cccs1)C(F)(F)F)c1ccncc1	–	?	?	7.3µM	?	–
Cc1cc(O)cc2c(=O)c3ccccc3sc12	–	–	18.4µM	?	?	–
Cn1cccc1Cc1nnc(SCC(=O)Nc2ccc(F)cc2)n1-c1ccc(F)cc1	–	–	–	–	–	–
CCC1CCCCN1S(=O)(=O)c1ccc(NC(=O)c2cccnc2)cc1 (configuration not stated)	–	–	–	–	–	–
O=C(/C=C/c1ccccc1)/C=C/c1ccccc1	–	?	3.3µM	21µM	?	?
CCN(CC(O)CON=C1c2ccccc2-c2ccccc21)S(=O)(=O)c1ccc(Cl)cc1 (configuration not stated)	–	–	?	–	?	?
O=c1cc(-c2ccc(O)c(O)c2)oc2ccc3ccccc3c12	–	–	?	?	18µM	–
CCn1c(SCc2ccc(OC)cc2)nnc1-c1ccncc1	–	–[9.24 µM]	21µM	–	–	–
O=[N+]([O-])c1ccc(Oc2ccc(F)cc2)c2ccncc12	?	–[9.24 µM]	?	–	–	–
Cc1ccc(SCCNC(=O)CN(c2cccc(C)c2C)S(C)(=O)=O)cc1	·	·	·	·	–	–
O=C(O)c1ccc(N/N=C/C2=Cc3ccccc3OC2)cc1	?	?	15µM	?	–	–
COC(=O)c1cc2oc(C)cc2n1Cc1c(C)cc(C)cc1C	·	·	·	·	–	–
N=c1c(C(=O)NCc2ccco2)cc2c(=O)n3ccccc3nc2n1C1CCCC1	–	–	20.6µM	20.6µM	?	–
O=C(C[C@@H]1C/C=C/CC[C@H](Cc2ccc(F)cc2)C(=O)OC[C@@H](Cc2ccccc2)NC1=O)N[C@H](CO)Cc1ccccc1	?	?	7.3µM	?	–	?
CCOC(=O)c1sc(NC(=O)Nc2ccccc2)cc1C	?	?	?	–	?	?
c1ccc(Cc2c(-c3ccccc3)nc3c4ccccc4ccn23)cc1	–	–	·	·	–	–
CCOC(=O)c1c(NC(C)=O)sc2c1CCC(C=NCCCN(CC)CC)=C2Sc1ccccc1	?	?	?	?	16µM	?
O=C(c1cccc(Cl)c1)N1CCN(c2ccccn2)CC1	–	–	–	–	–	–
SMILES	HT1080NT lethal	HT1080 IDH1KD tx	MCF10A rerep	SW480 rerep	KB-V1 MDR tox	KB-3-1 tox
CCOc1ccc(NC(=S)Nc2cccc3cnccc23)cc1	–	–	–	–	15µM	–
Cn1ncc([N+](=O)[O-])c1C(=O)Nc1ccc(Cl)cc1	–	–	?	–	–	–
CC(=O)NCCNC(=O)C1Cc2c(-c3cccc(NC(C)=O)c3)ccnc2O1 (configuration not stated)	?	–	·	·	–	–
Cc1cccc(C(=O)n2nc(-c3cccnc3)nc2NCc2ccc(F)cc2)c1	·	·	·	·	–	–
CCOc1ccccc1NC(=O)C1CCCN(C(=O)NCc2ccccc2)C1 (configuration not stated)	–	–	–	–	8.2µM	–
CC(=O)N/N=C/c1ccccc1OCCOc1cccc(C)c1	–	–	?	?	–	–
COC(=O)Cc1c(C)c2ccc(OCC(=O)c3ccc(OC)c(OC)c3)cc2oc1=O	–	–	–	–	–	–
O=C(Nc1ccc(F)cc1F)c1ccc(S(=O)(=O)N2CCCCC2)cc1	–	–	–	–	·	·
CN(C)c1nc(NCc2ccccc2)nc(SCC(=O)Nc2ccc(Cl)c(Cl)c2)n1	?	?	?	?	7.31µM	–
COc1ccc(CCC(=O)N2CCN(S(=O)(=O)c3ccc(OC(F)(F)F)cc3)CC2)cc1	–	–	–	–	16.4µM	–
CCN(CC)c1ccc(NC(=O)c2cccc(F)c2)c(C)c1	?	16µM	?	18µM	?	5.8µM
CC[C@H](C)[C@H]1O[C@]2(CC[C@@H]1C)C[C@@H]1C[C@@H](C/C=C(\C)[C@H](O[C@@H]3C[C@H](OC)[C@H](O[C@@H]4C[C@H](OC)[C@@H](O)[C@H](C)O4)[C@H](C)O3)[C@@H](C)/C=C/C=C3\CO[C@@H]4[C@H](O)C(C)=C[C@@H](C(=O)O1)[C@]34O)O2	·	·	?	–	·	·
Cc1ccc(NC(=O)Cc2ccc(-n3c(C)nc4cccnc43)cc2)c(Cl)c1	·	·	·	·	5.8µM	18µM
CCCCOC(=O)CSc1nnc(-c2cc(OC)c(OC)c(OC)c2)o1	–	–	–	–	–	–
Cc1ccc(NC(=O)C(c2ccccc2)N2CCN(CC(=O)NC3CC3)CC2)cc1 (configuration not stated)	–	–	–	–	21µM	–
Cc1cccc(CN2C(=O)c3ccccc3S(=O)(=O)c3ccc(C(=O)NC4CCCCC4)cc32)c1	·	·	·	·	–	–
Cc1ccccc1Oc1nc2c(C)cccn2c(=O)c1/C=C(\C#N)C(=O)NC1CCS(=O)(=O)C1 (configuration not stated)	?	13µM	?	–	–	–
O=C(Nc1ccccc1C(=O)O)C1=NN=CC1	–	–	–	–	–	–
CCS(=O)(=O)N1CCN=C1SCc1ccc(F)cc1	–	–	–	–	?	–
CN1CCN(c2nnc(-c3ccccc3)c(-c3ccccc3)n2)CC1	–	–	–	–	?	–
O=C(N/N=C/c1cc(Cl)ccc1O)c1ccc(Br)cc1	9.2µM	5.8µM	–	1.6µM	?	?
CC(O)(CS(=O)(=O)Cc1ccccc1)C(=O)Nc1cccc(C(F)(F)F)c1 (configuration not stated)	–	?	–	–	15µM	–
Cc1cc(Cl)ccc1OC(C)C(=O)N1CCCN(C(=O)C(C)Oc2ccc(Cl)cc2C)CC1 (configuration not stated)	18µM	21µM	?	?	?	13µM
